Results: PubChem BioAssay (NCI)
Compounds without any hit were thinned out: in the full panel of roughly 83,000, 20% have a hit.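 In brief: 96-well plates, 48 h treatment, single concentration, percent growth endpoint.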 Values without a mark were called inactive. Calls of active or inactive are those of the source. The calls were made as follows: active = growth percent below 10; inactive = the rest.

Tests used:
Assay in all cases: NCI-60 one-dose screen, 48 h (100 = growth as untreated, 0 = no growth, -100 = all killed)
Settings in all cases: 10 µM unless noted
NCI-H23 lung = test system: NCI-H23 lung
NCI-H226 lung = test system: NCI-H226 lung
NCI-H322M lung = test system: NCI-H322M lung
HOP-62 NSCLC = test system: HOP-62 NSCLC
NCI-H460 lung = test system: NCI-H460 lung
NCI-H522 lung = test system: NCI-H522 lung
A549/ATCC NSCLC = test system: A549/ATCC NSCLC
786-0 renal = test system: 786-0 renal
COLO 205 colon = test system: COLO 205 colon
DU-145 prostate = test system: DU-145 prostate
K-562 leukemia = test system: K-562 leukemia
MALME-3M melanoma = test system: MALME-3M melanoma
RXF 393 renal = test system: RXF 393 renal
SF-268 CNS = test system: SF-268 CNS
SF-295 CNS = test system: SF-295 CNS
SF-539 CNS = test system: SF-539 CNS
UACC-257 melanoma = test system: UACC-257 melanoma
M14 melanoma = test system: M14 melanoma
MDA-MB-231 breast = test system: MDA-MB-231 breast

Nc1cc2c(cc1Cl)C(=O)c1ccccc1C2=O
growth (NCI-H23 lung): 0.869% (active) | growth (NCI-H226 lung): 12.7% | growth (NCI-H322M lung): 30.2% | growth (HOP-62 NSCLC): 26.8% | growth (NCI-H460 lung): 0.87% (active) | growth (NCI-H522 lung): 65% | growth (A549/ATCC NSCLC): 27.2% | growth (786-0 renal): -19% (active) | growth (COLO 205 colon): 76.2% | growth (DU-145 prostate): 67.7% | growth (K-562 leukemia): 72.4% | growth (MALME-3M melanoma): 64.7% | growth (RXF 393 renal): 72.2% | growth (SF-268 CNS): 44.5% | growth (SF-295 CNS): 35.4% | growth (SF-539 CNS): -82% (active) | growth (UACC-257 melanoma): 89.8% | growth (M14 melanoma): 85.3%

CCCC(=O)CC(=O)c1ccccc1
growth (NCI-H23 lung): 96% | growth (NCI-H226 lung): 91.7% | growth (NCI-H322M lung): 95.1% | growth (HOP-62 NSCLC): 92.8% | growth (NCI-H460 lung): 106% | growth (NCI-H522 lung): 78.1% | growth (A549/ATCC NSCLC): 97.9% | growth (786-0 renal): 103% | growth (COLO 205 colon): 113% | growth (DU-145 prostate): 106% | growth (K-562 leukemia): 112% | growth (MALME-3M melanoma): 107% | growth (MDA-MB-231 breast): 111% | growth (RXF 393 renal): 93.6% | growth (SF-268 CNS): 97.3% | growth (SF-295 CNS): 97% | growth (SF-539 CNS): 104% | growth (UACC-257 melanoma): 80.9% | growth (M14 melanoma): 100%

Cc1nc(O)cc(=O)[nH]1
growth (NCI-H23 lung): 108% | growth (NCI-H226 lung): 111% | growth (NCI-H322M lung): 99.3% | growth (HOP-62 NSCLC): 112% | growth (NCI-H460 lung): 104% | growth (NCI-H522 lung): 103% | growth (A549/ATCC NSCLC): 109% | growth (786-0 renal): 114% | growth (COLO 205 colon): 115% | growth (DU-145 prostate): 113% | growth (K-562 leukemia): 112% | growth (MALME-3M melanoma): 106% | growth (MDA-MB-231 breast): 124% | growth (RXF 393 renal): 111% | growth (SF-268 CNS): 105% | growth (SF-295 CNS): 118% | growth (SF-539 CNS): 114% | growth (UACC-257 melanoma): 92.1% | growth (M14 melanoma): 105%

NNC(=O)c1ccccc1N
growth (NCI-H23 lung): 101% | growth (NCI-H226 lung): 114% | growth (NCI-H322M lung): 118% | growth (HOP-62 NSCLC): 90.6% | growth (NCI-H460 lung): 118% | growth (NCI-H522 lung): 130% | growth (A549/ATCC NSCLC): 120% | growth (786-0 renal): 96.9% | growth (COLO 205 colon): 133% | growth (DU-145 prostate): 120% | growth (K-562 leukemia): 118% | growth (MALME-3M melanoma): 110% | growth (MDA-MB-231 breast): 113% | growth (RXF 393 renal): 40.6% | growth (SF-268 CNS): 114% | growth (SF-295 CNS): 110% | growth (SF-539 CNS): 112% | growth (UACC-257 melanoma): 93.9% | growth (M14 melanoma): 106%

FC(F)(F)c1cc(NC2=NCCN=C(Nc3cc(C(F)(F)F)cc(C(F)(F)F)c3)SS2)cc(C(F)(F)F)c1
growth (NCI-H23 lung): 47.2% | growth (NCI-H226 lung): 67.9% | growth (NCI-H322M lung): 90.1% | growth (HOP-62 NSCLC): 74.8% | growth (NCI-H460 lung): 40% | growth (NCI-H522 lung): 13.1% | growth (A549/ATCC NSCLC): 49.1% | growth (786-0 renal): 70.6% | growth (COLO 205 colon): 49.1% | growth (DU-145 prostate): 66.6% | growth (K-562 leukemia): 28.8% | growth (MALME-3M melanoma): 37% | growth (MDA-MB-231 breast): 73.2% | growth (RXF 393 renal): 77.6% | growth (SF-268 CNS): 74.2% | growth (SF-295 CNS): 52.6% | growth (SF-539 CNS): 81.3% | growth (UACC-257 melanoma): 64.4% | growth (M14 melanoma): 82.1%

CC(C)(CC(=O)O)CC(=O)O
growth (NCI-H23 lung): 100% | growth (NCI-H226 lung): 96.5% | growth (NCI-H322M lung): 96.7% | growth (HOP-62 NSCLC): 111% | growth (NCI-H460 lung): 102% | growth (NCI-H522 lung): 98.5% | growth (A549/ATCC NSCLC): 101% | growth (786-0 renal): 102% | growth (COLO 205 colon): 119% | growth (DU-145 prostate): 111% | growth (K-562 leukemia): 107% | growth (MALME-3M melanoma): 107% | growth (MDA-MB-231 breast): 95.5% | growth (SF-268 CNS): 102% | growth (SF-295 CNS): 110% | growth (SF-539 CNS): 95% | growth (UACC-257 melanoma): 113% | growth (M14 melanoma): 101%

Cc1cc2c3ccc(C)[n+](C)c3ccc2n1C
growth (NCI-H23 lung): 23.3% | growth (NCI-H226 lung): 80.9% | growth (NCI-H322M lung): 99.5% | growth (HOP-62 NSCLC): 33.8% | growth (NCI-H460 lung): 61.7% | growth (NCI-H522 lung): 49.7% | growth (A549/ATCC NSCLC): -0.921% (active) | growth (786-0 renal): 53.4% | growth (COLO 205 colon): 10.7% | growth (DU-145 prostate): 46.7% | growth (MALME-3M melanoma): 46.9% | growth (MDA-MB-231 breast): 33.6% | growth (RXF 393 renal): 61.6% | growth (SF-268 CNS): 19% | growth (SF-295 CNS): 26.4% | growth (SF-539 CNS): 67.5% | growth (UACC-257 melanoma): 32.2% | growth (M14 melanoma): 92.7%

O=c1[nH]c(=O)c2cc(Cl)cc(Cl)c2[nH]1
growth (NCI-H23 lung): 101% | growth (NCI-H226 lung): 96.8% | growth (NCI-H322M lung): 94.8% | growth (HOP-62 NSCLC): 113% | growth (NCI-H460 lung): 112% | growth (NCI-H522 lung): 99.7% | growth (A549/ATCC NSCLC): 108% | growth (786-0 renal): 101% | growth (COLO 205 colon): 117% | growth (DU-145 prostate): 136% | growth (K-562 leukemia): 106% | growth (MALME-3M melanoma): 116% | growth (MDA-MB-231 breast): 107% | growth (RXF 393 renal): 113% | growth (SF-268 CNS): 109% | growth (SF-295 CNS): 114% | growth (SF-539 CNS): 99.5% | growth (UACC-257 melanoma): 93% | growth (M14 melanoma): 102%

Cc1cc(Nc2ccc3c(c2)OCO3)c2cc3c(cc2n1)OCO3
growth (NCI-H23 lung): 46% | growth (NCI-H226 lung): 88% | growth (NCI-H322M lung): 57.5% | growth (HOP-62 NSCLC): 17.9% | growth (NCI-H460 lung): 6.21% (active) | growth (NCI-H522 lung): -21.1% (active) | growth (A549/ATCC NSCLC): 46.3% | growth (786-0 renal): 18.9% | growth (COLO 205 colon): -21.3% (active) | growth (DU-145 prostate): 3.67% (active) | growth (K-562 leukemia): 36.8% | growth (MALME-3M melanoma): 24.4% | growth (MDA-MB-231 breast): 32.3% | growth (RXF 393 renal): 6.97% (active) | growth (SF-268 CNS): 37.9% | growth (SF-295 CNS): -62.6% (active) | growth (SF-539 CNS): -15.5% (active) | growth (UACC-257 melanoma): 75.7% | growth (M14 melanoma): -16.7% (active)
